Measured values taken from the supplement of paper PMC10037445.
Values joined by “and” are separate entries in the source; they are usually repeats but may differ in a detail not shown here. Identical values can stand only once. The full ranking holds about 2,900 compounds; the median of “NF-kB SEAP reporter activity, fold change vs agonist alone” is about 0.99, and the highest 2% start at about 2.6. The list comes from a sample in which the highest values are over-represented; it also holds similar structures and randomly drawn compounds.

How the values were obtained:
RAW-Dual [1] = assay: NF-kB SEAP reporter activity, fold change vs agonist alone; cytotoxicity flag (confluency mask): not cytotoxic; higher = enhanced NF-kB activity
Summary of the method: (§1)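 RAW-Dual macrophages (50,000 cells/well in DMEM, 384-well plates) received 50 nL of library stock by pin tool, then a PRR agonist 1 h later, and were kept at 37 °C, 5% CO2. After 20 hours, supernatant was read for IRF by QuantiLuc luminescence and for NF-κB by QuantiBlue absorbance at 620 nm. Reporter activity is fold change over agonist-alone wells. Cytotoxic wells had IncuCyte confluency below 70% of agonist controls in both mask sets.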

RAW-Dual [2] = assay: NF-kB SEAP reporter activity, fold change vs agonist alone; higher = enhanced NF-kB activity; conditions: library stock concentration (final ~1000-fold dilution): 10 mM
Summary of the method: as §1

RAW-Dual [3] = assay: NF-kB SEAP reporter activity, fold change vs agonist alone; cytotoxicity flag (confluency mask): cytotoxic (confluency <70% of control); higher = enhanced NF-kB activity
Summary of the method: as §1

[4] = agonist: ODN 1826 (TLR9) 0.5 ug/mL
[5] = agonist: Pam2CSK4 (TLR2/6) 0.1 ug/mL
[6] = agonist: Pam3CSK4 (TLR2/1) 0.1 ug/mL
[7] = cytotoxicity flag (confluency mask): not cytotoxic, agonist: Imiquimod (TLR7) […]
[8] = cytotoxicity flag (confluency mask): not cytotoxic, agonist: MPLA (TLR4) […]

Cc1[nH]nc(C(F)(F)F)c1Cc1sc2c(c1C(=O)N1CC(C)(O)CO1)c(=O)n(C)c(=O)n2C(C)C (centres undefined) (library stock concentration (final ~1000-fold dilution): 10 mM)
NF-kB SEAP reporter activity (RAW-Dual [1]; agonist: LPS (TLR4) 0.1 ug/mL): 1.81 | NF-kB SEAP reporter activity (RAW-Dual [1]; [4]): 1.27 | NF-kB SEAP reporter activity (RAW-Dual [1]; [5]): 0.918 | NF-kB SEAP reporter activity (RAW-Dual [1]; [6]): 1.06

CC(=O)N1CCC(Nc2cc(C(=O)NCC(O)CN3CCc4ccccc4C3)ncn2)CC1 (centres undefined) (library stock concentration (final ~1000-fold dilution): 10 mM)
NF-kB SEAP reporter activity (RAW-Dual [1]; agonist: LPS (TLR4) 0.1 ug/mL): 1.08 | NF-kB SEAP reporter activity (RAW-Dual [1]; [4]): 0.948 | NF-kB SEAP reporter activity (RAW-Dual [1]; [5]): 1.13 | NF-kB SEAP reporter activity (RAW-Dual [1]; [6]): 1.17

Cc1cc(N=Nc2ccc(S(=O)(=O)Nc3ccccn3)cc2)c(N)cc1O
NF-kB SEAP reporter activity (RAW-Dual [2]; [7]): 1.38 | NF-kB SEAP reporter activity (RAW-Dual [2]; [8]): 2.48

Cc1cc(C)nc(NC(=S)N2CCN(Cc3ccc(C(F)(F)F)cc3)CC2)c1 (library stock concentration (final ~1000-fold dilution): 10 mM)
NF-kB SEAP reporter activity (RAW-Dual [1]; agonist: LPS (TLR4) 0.1 ug/mL): 0.783 | NF-kB SEAP reporter activity (RAW-Dual [1]; [4]): 0.834 | NF-kB SEAP reporter activity (RAW-Dual [1]; [5]): 0.805 | NF-kB SEAP reporter activity (RAW-Dual [1]; [6]): 0.809

CCC(=O)OC1CC(=O)OC(C)C/C=C/C=C/C(O)C(C)CC(CC=O)C(OC2OC(C)C(OC3CC(C)(O)C(OC(=O)CC)C(C)O3)C(N(C)C)C2O)C1OC (centres undefined)
NF-kB SEAP reporter activity (RAW-Dual [2]; [7]): 0.961 | NF-kB SEAP reporter activity (RAW-Dual [2]; [8]): 1.07

CC1c2cccc(O)c2C(=O)C2=C(O)C3(O)C(=O)C(C(N)=O)=C(O)C(N(C)C)C3C(O)C21 (centres undefined) (library stock concentration (final ~1000-fold dilution): 10 mM)
NF-kB SEAP reporter activity (RAW-Dual [1]; agonist: LPS (TLR4) 0.1 ug/mL): 1.81 | NF-kB SEAP reporter activity (RAW-Dual [1]; [4]): 0.966 | NF-kB SEAP reporter activity (RAW-Dual [1]; [5]): 0.896 | NF-kB SEAP reporter activity (RAW-Dual [1]; [6]): 0.885

Cc1cc(N=Nc2ccc3c(c2)CCC(=O)N3)c(N)cc1O
NF-kB SEAP reporter activity (RAW-Dual [2]; [7]): 1.35 | NF-kB SEAP reporter activity (RAW-Dual [2]; [8]): 1.77

CCC(=O)OC1CC(=O)OC(C)C/C=C/C=C/C(O)C(C)CC(CC=O)C(OC2OC(C)C(OC3CC(C)(O)C(OC(=O)CC)C(C)O3)C(N(C)C)C2O)C1OC (centres undefined) (library stock concentration (final ~1000-fold dilution): 10 mM)
NF-kB SEAP reporter activity (RAW-Dual [1]; agonist: LPS (TLR4) 0.1 ug/mL): 0.93 | NF-kB SEAP reporter activity (RAW-Dual [1]; [4]): 1.02 | NF-kB SEAP reporter activity (RAW-Dual [1]; [5]): 1.06 | NF-kB SEAP reporter activity (RAW-Dual [1]; [6]): 1.21

Cc1[nH]nc(C(F)(F)F)c1Cc1sc2c(c1C(=O)N1CC(C)(O)CO1)c(=O)n(C)c(=O)n2C(C)C (centres undefined)
NF-kB SEAP reporter activity (RAW-Dual [2]; [7]): 1.11 | NF-kB SEAP reporter activity (RAW-Dual [2]; [8]): 1.25

CC1c2cccc(O)c2C(=O)C2=C(O)C3(O)C(=O)C(C(N)=O)=C(O)C(N(C)C)C3C(O)C21 (centres undefined)
NF-kB SEAP reporter activity (RAW-Dual [2]; [8]): 1.13

CC(=O)N1CCC(Nc2cc(C(=O)NCC(O)CN3CCc4ccccc4C3)ncn2)CC1 (centres undefined)
NF-kB SEAP reporter activity (RAW-Dual [2]; [7]): 0.92 | NF-kB SEAP reporter activity (RAW-Dual [2]; [8]): 1.03

Cc1cc(C)nc(NC(=S)N2CCN(Cc3ccc(C(F)(F)F)cc3)CC2)c1
NF-kB SEAP reporter activity (RAW-Dual [2]; [7]): 0.758 | NF-kB SEAP reporter activity (RAW-Dual [2]; [8]): 0.954

Cc1cc(N=Nc2ccc3c(c2)CCC(=O)N3)c(N)cc1O (library stock concentration (final ~1000-fold dilution): 10 mM)
NF-kB SEAP reporter activity (RAW-Dual [1]; agonist: LPS (TLR4) 0.1 ug/mL): 1.42 | NF-kB SEAP reporter activity (RAW-Dual [1]; [4]): 1.33 | NF-kB SEAP reporter activity (RAW-Dual [1]; [5]): 0.692 | NF-kB SEAP reporter activity (RAW-Dual [1]; [6]): 1.22

O=C(c1ccccc1)C(O)O (library stock concentration (final ~1000-fold dilution): 10 mM)
NF-kB SEAP reporter activity (RAW-Dual [1]; agonist: LPS (TLR4) 0.1 ug/mL): 1.12 | NF-kB SEAP reporter activity (RAW-Dual [1]; [4]): 1.04 | NF-kB SEAP reporter activity (RAW-Dual [1]; [5]): 1.14 | NF-kB SEAP reporter activity (RAW-Dual [1]; [6]): 1.07

O=C(O)C1=C/C(=N\Nc2ccc(S(=O)(=O)Nc3ccccn3)cc2)C=CC1=O
NF-kB SEAP reporter activity (RAW-Dual [2]; [7]): 1.07 | NF-kB SEAP reporter activity (RAW-Dual [2]; [8]): 1.31

Cc1cc(N=Nc2ccc(S(=O)(=O)Nc3ccccn3)cc2)c(N)cc1O (library stock concentration (final ~1000-fold dilution): 10 mM)
NF-kB SEAP reporter activity (RAW-Dual [1]; agonist: LPS (TLR4) 0.1 ug/mL): 3.77 | NF-kB SEAP reporter activity (RAW-Dual [1]; [4]): 2.32 | NF-kB SEAP reporter activity (RAW-Dual [1]; [5]): 0.966 | NF-kB SEAP reporter activity (RAW-Dual [1]; [6]): 2.13

O=C(O)C1=C/C(=N\Nc2ccc(S(=O)(=O)Nc3ccccn3)cc2)C=CC1=O (library stock concentration (final ~1000-fold dilution): 10 mM)
NF-kB SEAP reporter activity (RAW-Dual [1]; agonist: LPS (TLR4) 0.1 ug/mL): 1.65 | NF-kB SEAP reporter activity (RAW-Dual [1]; [4]): 1.26 | NF-kB SEAP reporter activity (RAW-Dual [1]; [5]): 0.969 | NF-kB SEAP reporter activity (RAW-Dual [1]; [6]): 0.851

O=C(c1ccccc1)C(O)O
NF-kB SEAP reporter activity (RAW-Dual [2]; [8]): 1.19

COc1ccc2c(c1O)-c1c(O)c(OC)cc3c1C(C2)[N+](C)(C)CC3 (centres undefined) (library stock concentration (final ~1000-fold dilution): 10 mM)
NF-kB SEAP reporter activity (RAW-Dual [1]; agonist: LPS (TLR4) 0.1 ug/mL): 1.1 and 1.18 | NF-kB SEAP reporter activity (RAW-Dual [1]; [4]): 0.935 and 1.11 | NF-kB SEAP reporter activity (RAW-Dual [1]; [5]): 1.01 and 1.08 | NF-kB SEAP reporter activity (RAW-Dual [1]; [6]): 0.967 and 1.08

CC(C)(NS(=O)(=O)c1ccc2c(Cl)cnc(NC(=N)N)c2c1)C(=O)O.Cl
NF-kB SEAP reporter activity (RAW-Dual [2]; [7]): 0.99 | NF-kB SEAP reporter activity (RAW-Dual [2]; [8]): 0.923

CC(C)(NS(=O)(=O)c1ccc2c(Cl)cnc(NC(=N)N)c2c1)C(=O)O.Cl (library stock concentration (final ~1000-fold dilution): 10 mM)
NF-kB SEAP reporter activity (RAW-Dual [1]; agonist: LPS (TLR4) 0.1 ug/mL): 1.1 | NF-kB SEAP reporter activity (RAW-Dual [1]; [4]): 1.01 | NF-kB SEAP reporter activity (RAW-Dual [1]; [5]): 0.913 | NF-kB SEAP reporter activity (RAW-Dual [1]; [6]): 0.764

Cl.Nc1ncccc1-c1nc2ccc(-c3ccccc3)nc2n1-c1ccc(C2(N)CCC2)cc1 (library stock concentration (final ~1000-fold dilution): 10 mM)
NF-kB SEAP reporter activity (RAW-Dual [3]; agonist: LPS (TLR4) 0.1 ug/mL): 0.954 | NF-kB SEAP reporter activity (RAW-Dual [3]; [4]): 0.218 | NF-kB SEAP reporter activity (RAW-Dual [3]; [5]): 0.921 | NF-kB SEAP reporter activity (RAW-Dual [3]; [6]): 1.38

Cl.Nc1ncccc1-c1nc2ccc(-c3ccccc3)nc2n1-c1ccc(C2(N)CCC2)cc1
NF-kB SEAP reporter activity (RAW-Dual [2]; cytotoxicity flag (confluency mask): cytotoxic (confluency <70% of control), agonist: Imiquimod (TLR7) […]): 1.7 | NF-kB SEAP reporter activity (RAW-Dual [2]; cytotoxicity flag (confluency mask): cytotoxic (confluency <70% of control), agonist: MPLA (TLR4) […]): 1.8

COc1cc2c(cc1OC)C1CC(OC(=O)C(N)C(C)C)C(CC(C)C)CN1CC2.Cc1ccc(S(=O)(=O)O)cc1.Cc1ccc(S(=O)(=O)O)cc1 (centres undefined) (library stock concentration (final ~1000-fold dilution): 10 mM)
NF-kB SEAP reporter activity (RAW-Dual [1]; agonist: LPS (TLR4) 0.1 ug/mL): 1.11 | NF-kB SEAP reporter activity (RAW-Dual [1]; [4]): 0.207 | NF-kB SEAP reporter activity (RAW-Dual [1]; [5]): 0.856 | NF-kB SEAP reporter activity (RAW-Dual [1]; [6]): 0.889

COc1cc2c(cc1OC)C1CC(OC(=O)C(N)C(C)C)C(CC(C)C)CN1CC2.Cc1ccc(S(=O)(=O)O)cc1.Cc1ccc(S(=O)(=O)O)cc1 (centres undefined)
NF-kB SEAP reporter activity (RAW-Dual [2]; [7]): 1.07 | NF-kB SEAP reporter activity (RAW-Dual [2]; [8]): 1.11
